Screening results from PubChem BioAssay.
Hits are enriched below; roughly 7.4% of the tested compounds scored in any of these assays.
Rab9 prom act: Rab9 promoter activation | Huh7 Rab9 promoter-luciferase reporter, luminescence, 24 h | Potency, µM (titrated, usually from 9.22 µM), inactives show at the highest dose activation, negative = inhibition, most hits filed as activators | hit rate 2.8% among 320,000; also: % of control where 0% means no effect; nearly all actives have a fitted effect of over 60% in size
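Stable Rab9-luc Huh7, 1500 cells/well, 2 h settle; cmpd in DMSO, 24 h, 37 °C/5% CO2; luciferase reagent 10 min RT; luminescence.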
SMN2 splice enh: enhancers of SMN2 splice variant expression; HEK293 SMN2-luciferase splicing reporter, luminescence, 30-36 h; Potency, µM (titrated, usually from 46.1 µM), for inactives: at the top dose activity change, positive = activation, actives largely listed as activators; hit rate 2.8% among 210,000; also: % of control where 0% means no effect; nearly all actives have a fitted effect of over 55% in size
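qHTS luciferase splicing reporter: luminescence rises when SMN2 exon 7 is included in transfected HEK293 cells. Compound exposure lasted 30-36 h at 37C, with 4.5 mM final sodium butyrate as control, followed by a ONE-Glo read.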
FLuc counter: inhibits or activates purified firefly luciferase, miR-21 counter-screen; P08659; purified FLuc, Km substrates, luminescence inhibition; Potency, µM (titrated, usually from 57.5 µM), for the others: at the highest dose activity change, negative = inhibition, hits mostly inhibitors; hit rate 6.9% among 360,000;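 also: plate controls were vehicle for no effect and reference inhibitor for full effect; nearly all actives have a fitted effect of over 55% in size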
Target sequence (P08659 whole entry, looked up): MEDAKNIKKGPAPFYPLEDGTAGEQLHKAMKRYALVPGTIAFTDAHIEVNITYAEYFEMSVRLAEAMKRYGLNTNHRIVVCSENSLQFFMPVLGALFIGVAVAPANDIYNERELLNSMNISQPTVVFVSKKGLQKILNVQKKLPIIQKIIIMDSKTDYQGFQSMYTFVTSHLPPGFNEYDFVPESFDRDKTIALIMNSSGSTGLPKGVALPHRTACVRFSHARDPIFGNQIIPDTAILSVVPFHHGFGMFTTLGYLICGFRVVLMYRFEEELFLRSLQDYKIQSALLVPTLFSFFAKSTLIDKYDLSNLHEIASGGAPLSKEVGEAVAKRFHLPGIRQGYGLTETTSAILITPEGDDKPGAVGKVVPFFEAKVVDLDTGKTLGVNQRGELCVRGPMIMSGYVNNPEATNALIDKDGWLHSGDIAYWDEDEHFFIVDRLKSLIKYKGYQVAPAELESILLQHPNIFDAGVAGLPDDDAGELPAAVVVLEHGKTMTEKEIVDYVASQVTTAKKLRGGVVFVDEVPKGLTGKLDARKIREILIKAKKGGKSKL
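Purified P. pyralis luciferase, 10 nM final, with Km-level 10 uM D-luciferin and 10 uM ATP in 50 mM Tris acetate pH 7.5, 10 mM Mg acetate, 0.01% Tween-20, 0.05% BSA; 6-point qHTS titration about 60 µM downward; luminescence read.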
ELG1 genotoxic: genotoxicity induction in ELG1-luciferase HEK293T cells; HEK293T ELG1-luciferase reporter, luminescence, 16 h; Potency, µM (series often up to 46 µM), without a hit: at the top dose activity change, positive = activation, actives largely listed as activators; hit rate 1.3% among 330,000; AID 504466; also: % of control where 0% means no effect; nearly all actives have a fitted effect of over 60% in size
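Step 1: seed 2,000 HEK293T ELG1-luciferase cells per well. Step 2: add compound or DMSO, incubate 16 hr at 37 °C. Step 3: ONE-Glo, 30 min at room temperature, read luminescence.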
NPC1 prom act: activates the NPC1 promoter; Huh7 NPC1 promoter luciferase reporter, 24 h; Potency, µM (titrated, usually from 9.22 µM), without a hit: at the highest dose activation, actives largely listed as activators; hit rate 2.4% among 320,000; also: % of control where 0% means no effect; nearly all actives have a fitted effect of over 60% in size
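Huh7 cells stably carrying NPC1 promoter–luciferase, plated in Opti-MEM with 10% FBS for 2 h, were exposed to compound in DMSO for 24 h at 37 °C; luciferase reagent was added for 10 min and luminescence read.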
The depositor's hits bear a star; ? = inconclusive; . = not tested or not shown; [ ] = dose if it differs, or a comment. Calls follow the shape of the dose curve; as a rule, active = well fitted curve in the direction sought with a large enough effect; inconclusive = small, poorly fitted or top-dose-only effect, or another doubt; inactive = no such curve, though single readings can be large; an effect the other way counts as inactive or inconclusive. Potency is read from the fitted curve at half-maximal effect.

SMILES | Rab9 prom act | SMN2 splice enh | FLuc counter | ELG1 genotoxic | NPC1 prom act
FC(F)(F)c1ccc(Cl)cc1 | . | 22% | . | . | .
C[C@@H]1O[C@H](C[N+](C)(C)C)C[C@@H]1O | . | -4% | . | . | .
NCCSC(c1ccccc1)c1ccccc1 | . | -10%[9.22 µM] | . | . | .
O=C(Nc1cccc(Cl)c1)OC1CN2CCC1CC2 (centres undefined) | 18% | . | 13µM* | -14% | 19%
CC1CCN(C(=O)COC(=O)c2cn(C)c3ccccc23)CC1 | -2% | . | 24µM* | 7% | -3%
O=C1NC(=O)C(=Cc2ccc(-c3cc(Cl)ccc3[N+](=O)[O-])o2)C(=O)N1 | -1% | -7% | 15µM* | 15% | -4%
S=P(C1CCCCC1)(C1CCCCC1)[C@H](c1cccnc1)N1CCCC1 | . | -4%[9.22 µM] | . | . | .
CC(C)c1cc2c(c(O)c1O)[C@]1(C(=O)O)CCCC(C)(C)C1CC2 (some centres undefined) | . | -1% | . | . | .
CC(C)c1ccc(-n2c(O)c(/C=N/NC(=O)c3ccccc3O)c(=O)[nH]c2=S)cc1 | 2% | . | 27µM* | 0% | 5%
Cc1ccc(Sc2ccc(C=C3C(=O)N(C)C(=O)N(C)C3=O)o2)cc1 | 25% | -3% | 15µM* | 6% | 1%
O=C1C(Cl)=C(Cl)C(=O)C(Cl)=C1Cl | . | -8% | . | . | .
O=P(Nc1cccnc1)(Oc1ccccc1)Oc1ccccc1 | 0% | 4µM* | -3% | 0% | 0%
COc1ccc(C(=O)Nc2sc3c(c2C(=O)O)CC(C)(C)OC3)cc1 | -8% | -36% | 17µM* | -7% | -1%
O=C(Nc1ccc(Cl)cc1)OC1CN2CCC1CC2 (centres undefined) | ? | . | 15µM* | ? | ?
O=C(O)C(Cl)Br (centres undefined) | . | -2% | . | . | .
CC(C)(C)c1ccc(C(=O)Nc2ccc3nc(SCC(=O)N4CCCC4)sc3c2)cc1 | . | . | 7.6µM* | . | .
COC(=O)C(O)(c1ccc(NC(=O)c2ccccc2)cc1)C(F)(F)F (centres undefined) | ? | . | 19µM* | 9% | ?
CCOc1ccc(C(=O)Nc2cccc(C(=O)OCc3cc(=O)n4nc(C5CC5)sc4n3)c2)cc1 | . | . | 1.9µM* | . | .
Nc1c(C(=O)Nc2ccc(F)c(Cl)c2)sc2nc3c(cc12)N1CCC3CC1 | . | -45% | 8.5µM* | . | .
N=C1c2ccccc2CN1NC(=O)c1ccccc1 | 1% | ? | -4% | -1% | 8%
CCC(Sc1ccccc1)C(=O)OC1CC2CCC(C1)N2C (centres undefined) | . | -18% | . | . | .
ClC1=C(Cl)C2(Cl)C3C(Cl)C(Cl)CC3C1(Cl)C2(Cl)Cl (centres undefined) | . | -11% | . | . | .
Cc1ccc(NC(=O)OC(C)CNC(=O)Oc2cccc(C)c2)cc1 (centres undefined) | 25% | -3% | 24µM* | -12% | 16%
Cc1nc2ccc(NC(=O)c3ccc(Cl)s3)cc2s1 | 1.6µM* | 14µM* | ? | 9.2µM* | 3.2µM*
CN(C)C(=O)Nc1cccc(C(F)(F)F)c1 | . | -2% | . | . | .
SMILES | Rab9 prom act | SMN2 splice enh | FLuc counter | ELG1 genotoxic | NPC1 prom act
CCN1C(=O)C(=Cc2ccc(C)s2)C(=O)N(CC)C1=S | 18% | 20µM* | ? | ? | ?
CN(C)C(=O)Oc1ccc2c(c1)O/C(=C\c1cccc(Cl)c1)C2=O | ? | . | 27µM* | 13% | ?
CNC(=O)c1cccn(Cc2ccc(C(F)(F)F)cc2)c1=O | 14% | -8% | 0% | 18µM* | -14%
CN(C)C(=O)Oc1ccc2c(c1)O/C(=C\c1cccc([N+](=O)[O-])c1)C2=O | -4% | . | 0% | 1% | 1%
Cc1ccc2ccccc2c1C | . | -1% | . | . | .
O=C(Nc1ccccc1Cl)OC1CN2CCC1CC2 (centres undefined) | -2% | . | -7% | 2% | -1%
O=C1c2ccccc2-c2c1nc1c([n+]2[O-])CCCC1 | 3.5µM* | 26% | 1% | ? | 25%
C[C@H](NC(=O)[C@@H](N)Cc1ccc(O)cc1)C(=O)NCC(=O)N(C)[C@@H](Cc1ccccc1)C(=O)N[C@H](CO)CCS(C)=O (some centres undefined) | . | -1% | . | . | .
CN(C)c1ccc(NC(=O)c2sc3nc4c(cc3c2N)N2CCC4CC2)cc1 | . | 0% | -8% | . | .
OCC[n+]1c2ccccc2nc2ccc(N3CCOCC3)cc21 | -4% | . | 27µM* | -10% | -3%
Cc1cn2c(=O)cc(COC(=O)c3ccccc3F)nc2s1 | . | . | 2.7µM* | . | .
C/C=C/C=O | . | 2% | . | . | .
c1ccc2c(CN3CCCCCC3)c[nH]c2c1 | ? | . | 17µM* | ? | 25%
COC(=O)Nc1cccc(OC(=O)Nc2cccc(C)c2)c1 | . | 20% | . | . | .
Cn1c(NN=O)nc2ccccc21 | -44% | . | 24µM* | ? | -13%
N=C1c2ccccc2CN1CC(=O)c1ccccc1 | ? | 11µM* | 15µM* | ? | 6%
c1cncc(CNc2cc(-c3ccc4c(c3)OCO4)ncn2)c1 | . | 10µM* | . | . | .
CC(C)=C[C@H]1[C@@H](C(=O)OCc2cc3c(cc2Cl)OCO3)C1(C)C | . | -14%[9.22 µM] | . | . | .
COC(=O)c1ccccc1N | . | -13% | . | . | .
O=C(N/N=C/c1c(O)n(C2CCCCC2)c(=S)[nH]c1=O)c1ccccc1O | 7% | . | 15µM* | 3%[9.26 µM] | 1%
O=C(O)/C=C\c1ccc[c]([Sb])c1 | . | -14%[9.22 µM] | . | . | .
O=C1NC(=O)N(c2ccc(F)cc2)C(=O)/C1=C/c1ccsc1 | -1% | 9% | 19µM* | 2% | 5%
O=C(CSc1ccc(-c2ccco2)nn1)Nc1ccccc1 | 18% | -21% | ? | -1% | 3%
COc1ccc(-n2nc(C(=O)NCC(=O)N3CCC4(CC3)OCCO4)c3ccccc3c2=O)c(OC)c1 | ? | . | 1.1µM* | ? | ?
CC(=O)Nc1ccccc1C(=O)OCC(=O)Nc1ncccn1 | -3% | . | -1% | 9% | 3%
SMILES | Rab9 prom act | SMN2 splice enh | FLuc counter | ELG1 genotoxic | NPC1 prom act
O=C1NC(=O)C(=Cc2ccc(-c3ccccc3[N+](=O)[O-])o2)C(=O)N1 | -1% | . | ? | 15% | -2%
CCN(CC)C(=O)c1ccc(NC(=O)c2ccc(N3CCCC3=O)cc2)cc1 | -7% | . | ? | 1% | -1%
CCc1nnc(NC(=O)CSc2ccc(-c3ccco3)nn2)s1 | 0% | -26% | 15µM* | 10% | 0%
CN(C)C(=O)Oc1ccc(OCc2nc3ccccc3[nH]2)cc1 | 0.45µM* | 7.1µM* | 1.5µM* | ? | ?
CC(=O)[O-].CC(=O)[O-].CC(=O)[O-].[Cr+3] | . | -16% | . | . | .
O=C(N/N=C/c1c(O)n(Cc2ccco2)c(=O)[nH]c1=O)c1ccccc1O | -1% | . | 15µM* | 0% | 2%
CCN(CC)c1ccc(CNc2nc3ccccc3n2C)cc1 | 11% | . | ? | 3% | 14%
Cc1onc(-c2ccccc2Cl)c1C(=O)OCC(=O)c1ccc2c(c1)OCCO2 | 7% | 13% | 4.8µM* | -9% | 7%
O=C1NC(=O)N(c2ccccc2)C(=O)/C1=C\C=C\c1ccccc1 | -19% | . | ? | -15% | -3%
